{
  "source": "PubChem BioAssay (EPA / NIEHS)",
  "key": {"[1]": {"assay": "UKN5_HCS_SBAD2_cell_viability: Viability Assessment in the University of Konstanz (UKN) Leist Lab Neurite Outgrowth Assay in human iPSC-derived immature Dorsal Root Ganglia Neurons (UKN5) (AID 2284056)", "in_short": "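iPSC-derived immature peripheral neurons (SBAD2) seeded on Matrigel with CHIR99021, SU5402 and DAPT, dosed 1 h later for 24 h. Viability from Hoechst H-33342 and calcein-AM live staining, high-content imaging; bidirectional fit versus DMSO.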"}, "[2]": {"assay": "UKN5_HCS_SBAD2_neurite_outgrowth: University of Konstanz (UKN) Leist Lab Neurite Outgrowth Assay in human iPSC-derived immature Dorsal Root Ganglia Neurons (UKN5) (AID 2284070)", "conditions": "actives raise or lower the signal", "in_short": "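SBAD2 iPSC-derived immature peripheral neurons on Matrigel, 100.000 cells/cm2, medium with CHIR99021 (1.5 uM), SU5402 (5 uM), DAPT (5 uM); compound added 1 h post-seeding for 24 h. Calcein-AM neurite area by high-content imaging; Hoechst H-33342 viability; bidirectional fit vs DMSO.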"}},
  "note": "Calls of active or inactive are those of the source. The calls were made as follows: active = hit-call score of the fitted dose curve at least 0.9, where 1 is the maximum; inactive = score below 0.9.",
  "data": [
    {"smiles": "CC(=O)Oc1ccccc1C(=O)O", "values": [
      {"measurement": "outcome", "setting": "[1]", "value": "inactive"},
      {"measurement": "outcome", "setting": "[2]", "value": "inactive"}
    ]}
  ]
}
